Measured values: PubChem BioAssay AID1159580 (chemical genetic matrix, 2015)
Several values for one entry are separate records, joined by “and”; a condition that tells them apart may be missing. Equal values may be shown once. The campaign covered roughly 5,500 compounds. About 2,000 (36%) were called active. Inconclusive results (about 18%) are left out. Cut-off read from the data, not from the text of the source: active = normalized growth mostly below about 0.91 (no sharp cut-off); inconclusive = no clear call, values can overlap the other calls; inactive = mostly above about 0.92. This is one part of the list.

Assay: chemical genetic growth profiling, strain panel (AID 1159580);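 note: tested at 20 µM; growth read once vehicle control cultures reached saturation at 30 °C; 1 = growth at the plate median or of vehicle wells; lower values mean less growth of the strain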
Details: growth OD
[1] = S. cerevisiae deletion strains, locus YAL040C, strain CLN3, hits give low values
[2] = S. cerevisiae deletion strains, locus YDR150W, strain NUM1, hits give low values
[3] = S. cerevisiae deletion strains, locus YDR363W, strain ESC2, hits give low values
[4] = S. cerevisiae deletion strains, locus YER002W, strain NOP16, hits give low values
[5] = S. cerevisiae deletion strains, locus YGR229C, strain SMI1, hits give low values
[6] = S. cerevisiae deletion strains, locus YNL153C, strain GIM3, hits give low values
[7] = S. cerevisiae deletion strains, locus YNL175C, strain NOP13, hits give low values
[8] = S. cerevisiae deletion strains, locus YNL197C, strain WHI3, hits give low values
[9] = S. cerevisiae deletion strains, locus YNL224C, strain SQS1, hits give low values
[10] = S. cerevisiae deletion strains, locus YNL322C, strain KRE1, hits give low values
[11] = S. cerevisiae deletion strains, locus YOR083W, strain WHI5 (second series), hits give low values
[12] = S. cerevisiae deletion strains, locus YPL055C, strain LGE1, hits give low values
[13] = S. cerevisiae deletion strains, locus YAL013W, strain DEP1, hits give low values
[14] = S. cerevisiae deletion strains, locus YMR263W, strain SAP30, hits give low values

Measured: normalized growth

NC(=NCc1ccccc1)NC(=O)c1nc(Cl)c(N)nc1N
inactive: [1] 1 | [2] 1.02 | [3] 0.994 | [4] 1.01 | [5] 0.999 | [6] 0.993 | [7] 1.01 | [8] 0.996 | [9] 1.02 | [10] 1.01 | [11] 0.965 | [12] 1.01

CN(C)c1nc(N)c(C(=O)N=C(N)N)nc1Cl
inactive: [13] 1.01 | [1] 1 | S. cerevisiae deletion strains, locus YBR021W, strain FUR4, hits give low values 1.01 | S. cerevisiae deletion strains, locus YBR229C, strain ROT2, hits give low values 1.01 | S. cerevisiae deletion strains, locus YCL029C, strain bik1, hits give low values 1.01 | S. cerevisiae deletion strains, locus YDL035C, strain GPR1, hits give low values 1.03 | S. cerevisiae deletion strains, locus YDL074C, strain BRE1, hits give low values 0.983 | S. cerevisiae deletion strains, locus YDL101C, strain DUN1, hits give low values 1.01 | S. cerevisiae deletion strains, locus YDL134C, strain PPH21, hits give low values 0.999 | S. cerevisiae deletion strains, locus YDL185W, strain tfp1, hits give low values 1.01 | S. cerevisiae deletion strains, locus YDL192W, strain arf1, hits give low values 1.01 | S. cerevisiae deletion strains, locus YDR101C, strain arx1, hits give low values 1 | [2] 0.982 and 0.999 | S. cerevisiae deletion strains, locus YDR162C, strain NBP2, hits give low values 0.985 | S. cerevisiae deletion strains, locus YDR318W, strain mcm21, hits give low values 1.02 | [3] 1 | S. cerevisiae deletion strains, locus YDR388W, hits give low values 1 | S. cerevisiae deletion strains, locus YDR502C, strain sam2, hits give low values 0.983 | S. cerevisiae deletion strains, locus YEL061C, strain CIN8, hits give low values 1.01 | [4] 1.01 | S. cerevisiae deletion strains, locus YER110C, hits give low values 1.02 | S. cerevisiae deletion strains, locus YER155C, strain BEM2, hits give low values 1.01 | S. cerevisiae deletion strains, locus YER167W, strain BCK2, hits give low values 1.02 | S. cerevisiae deletion strains, locus YGL078C, strain dbp3, hits give low values 0.989 | S. cerevisiae deletion strains, locus YGL086W, strain mad1, hits give low values 1.02 | S. cerevisiae deletion strains, locus YGL248W, strain PDE1, hits give low values 1 | S. cerevisiae deletion strains, locus YGR078C, strain PAC10, hits give low values 0.99 | S. cerevisiae deletion strains, locus YGR135W, strain pre9, hits give low values 0.967 | [5] 1 | S. cerevisiae deletion strains, locus YGR252W, strain gcn5, hits give low values 1.02 | S. cerevisiae deletion strains, locus YHR030C, strain SLT2, hits give low values 1.01 | S. cerevisiae deletion strains, locus YHR079C, strain IRE1 (second series), hits give low values 1.01 | S. cerevisiae deletion strains, locus YHR094C, strain hxt1, hits give low values 0.998 | S. cerevisiae deletion strains, locus YHR129C, strain ARP1, hits give low values 1.01 | S. cerevisiae deletion strains, locus YHR200W, strain rpn10, hits give low values 1 | S. cerevisiae deletion strains, locus YIL066C, strain RNR3, hits give low values 1.02 | S. cerevisiae deletion strains, locus YIL073C, strain SPO22, hits give low values 1.07 | S. cerevisiae deletion strains, locus YIL125W, strain kgd1, hits give low values 1 | S. cerevisiae deletion strains, locus YIR030C, strain dcg1, hits give low values 0.998 | S. cerevisiae deletion strains, locus YJL095W, strain BCK1, hits give low values 0.997 | S. cerevisiae deletion strains, locus YJL134W, strain LCB3, hits give low values 1 | S. cerevisiae deletion strains, locus YJL168C, strain set2, hits give low values 1 | S. cerevisiae deletion strains, locus YJL187C, strain SWE1 (second series), hits give low values 0.988 | S. cerevisiae deletion strains, locus YJR043C, strain POL32, hits give low values 1.03 | S. cerevisiae deletion strains, locus YJR075W, strain HOC1, hits give low values 1.01 | S. cerevisiae deletion strains, locus YKL009W, strain mrt4, hits give low values 1.06 | S. cerevisiae deletion strains, locus YKL068W, hits give low values 0.997 | S. cerevisiae deletion strains, locus YKL085W, strain MDH1 (second series), hits give low values 1.01 | S. cerevisiae deletion strains, locus YKL085W, strain MDH1, hits give low values 1.01 | S. cerevisiae deletion strains, locus YKL190W, strain CNB1, hits give low values 1.01 | S. cerevisiae deletion strains, locus YKR001C, strain vps1, hits give low values 1.02 | S. cerevisiae deletion strains, locus YLR039C, strain RIC1, hits give low values 1.06 | S. cerevisiae deletion strains, locus YLR058C, strain SHM2, hits give low values 1.01 | S. cerevisiae deletion strains, locus YLR102C, strain apc9, hits give low values 1 | S. cerevisiae deletion strains, locus YLR262C, strain YPT6, hits give low values 1.04 | S. cerevisiae deletion strains, locus YLR268W, strain sec22, hits give low values 0.988 | S. cerevisiae deletion strains, locus YLR330W, strain CHS5, hits give low values 1.01 | S. cerevisiae deletion strains, locus YLR342W, strain FKS1 (second series), hits give low values 1.07 | S. cerevisiae deletion strains, locus YLR371W, strain rom2, hits give low values 1.01 | S. cerevisiae deletion strains, locus YLR418C, strain cdc73, hits give low values 0.925 | S. cerevisiae deletion strains, locus YML016C, strain PPZ1, hits give low values 1 | S. cerevisiae deletion strains, locus YML032C, strain rad52, hits give low values 1.03 | S. cerevisiae deletion strains, locus YML124C, strain tub3, hits give low values 0.999 | S. cerevisiae deletion strains, locus YMR078C, strain ctf18, hits give low values 1.01 | S. cerevisiae deletion strains, locus YMR223W, strain ubp8, hits give low values 1.02 | [14] 0.988 | S. cerevisiae deletion strains, locus YMR307W, strain GAS1, hits give low values 1.06 | S. cerevisiae deletion strains, locus YNL067W, strain RPL9B, hits give low values 0.986 | S. cerevisiae deletion strains, locus YNL128W, strain TEP1, hits give low values 1.01 | [6] 0.999 and 0.967 | [7] 1.01 | [8] 1 | [9] 1.01 | S. cerevisiae deletion strains, locus YNL233W, strain BNI4, hits give low values 0.989 | S. cerevisiae deletion strains, locus YNL250W, strain rad50, hits give low values 1.01 | S. cerevisiae deletion strains, locus YNL271C, strain bni1, hits give low values 1.01 | S. cerevisiae deletion strains, locus YNL298W, strain CLA4, hits give low values 1.01 | S. cerevisiae deletion strains, locus YNL307C, strain MCK1, hits give low values 1.02 | [10] 1.01 | S. cerevisiae deletion strains, locus YNR052C, strain pop2, hits give low values 1.02 | S. cerevisiae deletion strains, locus YOL006C, strain TOP1, hits give low values 0.981 | S. cerevisiae deletion strains, locus YOL012C, strain htz1 1.37 | S. cerevisiae deletion strains, locus YOL147C, strain pex11, hits give low values 1.01 | S. cerevisiae deletion strains, locus YOR061W, strain CKA2, hits give low values 1.01 | S. cerevisiae deletion strains, locus YOR069W, strain VPS5, hits give low values 1.01 | [11] 1.01 | S. cerevisiae deletion strains, locus YOR136W, strain idh2, hits give low values 1 | S. cerevisiae deletion strains, locus YOR144C, strain elg1, hits give low values 1 | S. cerevisiae deletion strains, locus YOR184W, strain ser1, hits give low values 1.05 | S. cerevisiae deletion strains, locus YOR316C, strain cot1, hits give low values 1 | [12] 0.956 | S. cerevisiae deletion strains, locus YPL241C, strain CIN2, hits give low values 0.999 | S. cerevisiae deletion strains, locus YPR119W, strain clb2, hits give low values 0.988 | S. cerevisiae deletion strains, locus YPR141C, strain kar3, hits give low values 0.999 | S. cerevisiae deletion strains, locus YPR163C, strain tif3, hits give low values 0.999 | S. cerevisiae deletion strains, locus YPR167C, strain met16, hits give low values 1 | S. cerevisiae deletion strains, strain wtn01, hits give low values 0.997 | S. cerevisiae strains, strain wild type, hits give low values 1.01

CCN(c1nc(N)c(C(=O)N=C(N)N)nc1Cl)C(C)C
inactive: [13] 1 | [1] 1 | [3] 0.989 | [4] 1.04 | [14] 1 | [7] 1.04 | [8] 1.02 | [9] 1.06 | [11] 1.02
